Reference: PubChem BioAssay AID624136 (Broad Institute, 2012)
Among all 17,000 compounds or so, about 75 (0.4%) were called active. The sample holds actives, similar compounds and a random draw of the others, so the mix is not that of the screen.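 The calls were made as follows: active = compounds whose four printed spots each glow above background more than chance allows, each with a p-value under 7%; inactive = the rest.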

Test system: mutant tumor protein p53 (GST-tagged), Homo sapiens
Assay: small molecules binding GST-tagged mutant p53 – biochemical, small molecule microarray, anti-GST fluorescence, primary screen (AID 624136)

Which outcome does the source give for `C[C@@H]1CC[C@]2(C)[C@H](CC[C@@H](O)[C@]2(C)O)[C@@]1(C)CC(=O)c1ccoc1` here?
Its outcome is “inactive”.

How did the outcome turn out when `C[C@H](CO)N1C[C@H](C)[C@H](CN(C)C)Oc2c(NC(=O)C3CCOCC3)cccc2C1=O` was run?
The outcome was “inactive”.

For `C[C@@H]1CCCCO[C@H](CN(C)Cc2ccccc2)[C@@H](C)CN([C@H](C)CO)C(=O)c2cc(NS(C)(=O)=O)ccc2O1`, which outcome is on record?
The outcome was “inactive”.

With `CCNc1nc(SCCOc2ccccc2)nc(N(C)C)n1` as the compound, how does the outcome read?
The outcome was “inactive”.

With `C[C@H]1CN([C@@H](C)CO)C(=O)c2cccc(NC(=O)Nc3ccc(C(F)(F)F)cc3)c2O[C@H]1CN(C)C(=O)NC1CCCCC1` as the compound, how does the outcome read?
Its outcome is “inactive”.

`CCc1ccc2c(c1)c1nc3ccccc3nc1n2CC(=O)OC` was tested. Which outcome did it give?
The outcome was “inactive”.

How did the outcome turn out when `C[C@@H]1CN([C@H](C)CO)C(=O)c2cc(NS(=O)(=O)c3ccccc3)ccc2O[C@H]1CN(C)C(=O)Nc1ccc2c(c1)OCO2` was run?
Its outcome is “inactive”.

`C[C@@H]1CN([C@@H](C)CO)C(=O)Cc2cc(NC(=O)CCN3CCOCC3)ccc2O[C@@H]1CN(C)CC1CC1` was tested. Which outcome did it give?
Its outcome is “inactive”.

For `COc1cc(C(C)=O)ccc1OCC(O)Cn1nc(C)cc1C` (stereo unspecified), which outcome is on record?
Its outcome is “inactive”.

For `CC(=O)N[C@@H](C(=O)O[C@H]1CCC(C)(C)[C@@H]2CCC3=C(COC3=O)[C@@]12C)C(C)C`, which outcome is on record?
The outcome was “inactive”.

With `Cc1noc(C)c1NC(=O)Nc1ccc2c(c1)CC(=O)N([C@H](C)CO)C[C@@H](C)[C@@H](CN(C)Cc1ccncc1)O2` as the compound, how does the outcome read?
Its outcome is “inactive”.

`CC(=O)CC(=O)N1C(=O)N(C)[C@@]2(C)Oc3ccccc3[C@@H]1[C@H]2COC(=O)c1ccccc1` was tested. Which outcome did it give?
Its outcome is “inactive”.

Which outcome does the source give for `COC(=O)C(CC#Cc1ccc2c(c1)[C@]1(C(=O)N2)[C@H](c2ccccc2OCCO)N2[C@H](c3ccccc3)[C@H](c3ccccc3)OC(=O)[C@H]2[C@@H]1C(N)=O)C(=O)OC` here?
Its outcome is “inactive”.

With `COc1ccc(NC(=O)Nc2cccc3c2O[C@@H](CN(C)S(=O)(=O)c2cn(C)cn2)[C@H](C)CN([C@@H](C)CO)C3=O)cc1` as the compound, how does the outcome read?
Its outcome is “inactive”.

Which outcome does the source give for `C[C@@H]1CN([C@@H](C)CO)C(=O)c2cc(NS(=O)(=O)c3ccccc3)ccc2O[C@@H](C)CCCCO[C@H]1CN(C)S(=O)(=O)c1cccs1` here?
The outcome was “inactive”.

`C[C@@H]1CN([C@@H](C)CO)C(=O)Cc2cc(NC(=O)Nc3ccc(F)cc3)ccc2O[C@@H]1CN(C)C(=O)NC1CCCCC1` was tested. Which outcome did it give?
Its outcome is “inactive”.

Which outcome does the source give for `O=C1O[C@@H](c2ccccc2)[C@@H](c2ccccc2)N2[C@@H](c3ccccc3OCCO)[C@]3(C(=O)Nc4ccc(C#CC5(O)CCCCCC5)cc43)[C@@H](C(=O)N3CCCCCCC3)[C@H]12` here?
Its outcome is “inactive”.

How did the outcome turn out when `C[C@@H]1CN([C@@H](C)CO)C(=O)c2cccc(NC(=O)c3ccncc3)c2O[C@H]1CN(C)S(=O)(=O)c1ccc(F)cc1` was run?
The outcome was “inactive”.

Which outcome does the source give for `CC(=O)Nc1ccc(NC(=O)CN(c2ccccc2Br)S(C)(=O)=O)cc1` here?
The outcome was “inactive”.

How did the outcome turn out when `C[C@@H]1CN([C@@H](C)CO)C(=O)c2cc(N(C)C)ccc2O[C@@H](C)CCCCO[C@H]1CN(C)Cc1ccncc1` was run?
Its outcome is “inactive”.

Which outcome does the source give for `C[C@H]1CCCCO[C@H](CN(C)C(=O)Nc2ccccc2)[C@@H](C)CN([C@@H](C)CO)C(=O)c2cc(NC(=O)CCC(F)(F)F)ccc2O1` here?
Its outcome is “inactive”.

`Cc1noc(C)c1NC(=O)Nc1cccc2c1O[C@@H](CN(C)Cc1ccc(C(F)(F)F)cc1)[C@@H](C)CN([C@@H](C)CO)C2=O` was tested. Which outcome did it give?
Its outcome is “inactive”.

`CCO/C([O-])=N\c1c[n+](N2CCOCC2)no1` was tested. Which outcome did it give?
The outcome was “inactive”.

`C[C@@H]1CN([C@@H](C)CO)C(=O)Cc2cc(NS(C)(=O)=O)ccc2O[C@@H]1CN(C)Cc1ccc2c(c1)OCO2` was tested. Which outcome did it give?
Its outcome is “inactive”.

`Cc1cc(C)cc(N2C(=O)CSC2c2cccc([N+](=O)[O-])c2)c1` (stereo unspecified) was tested. Which outcome did it give?
Its outcome is “inactive”.

Which outcome does the source give for `Cc1noc(C)c1NC(=O)N(C)C[C@@H]1Oc2ccc(NC(=O)Nc3ccc(F)cc3)cc2C(=O)N([C@H](C)CO)C[C@@H]1C` here?
Its outcome is “inactive”.

For `C=C1C[C@@H]2COC(=O)[C@]2(Cc2ccc3ccccc3c2)C1`, which outcome is on record?
Its outcome is “inactive”.

For `Cc1ccc(-c2cc(C(F)(F)F)n3nc(C(=O)NCCN4CCOCC4)c(Cl)c3n2)cc1`, which outcome is on record?
Its outcome is “inactive”.

Which outcome does the source give for `C[C@H]1CN([C@@H](C)CO)C(=O)Cc2cc(NC(=O)Nc3cccc4ccccc34)ccc2O[C@H]1CN(C)CC1CC1` here?
Its outcome is “inactive”.

For `C[C@H](CO)N1C[C@H](C)[C@H](CN(C)Cc2ccncc2)Oc2ccc(NC(=O)Cc3cn(C)c4ccccc34)cc2CC1=O`, which outcome is on record?
The outcome was “inactive”.

With `COc1cc(C2OC(c3cc(OC)c(OC)c(OC)c3)C(C)C2C)cc(OC)c1OC` (stereo unspecified) as the compound, how does the outcome read?
Its outcome is “inactive”.

`C[C@@H]1CCCCO[C@H](CN(C)Cc2ccccc2)[C@@H](C)CN([C@H](C)CO)C(=O)c2cc(NS(=O)(=O)c3ccc(Cl)cc3)ccc2O1` was tested. Which outcome did it give?
Its outcome is “inactive”.

With `Cc1noc(C)c1NC(=O)N(C)C[C@H]1OCc2cn(nn2)CCCC(=O)N([C@@H](C)CO)C[C@H]1C` as the compound, how does the outcome read?
Its outcome is “inactive”.

Which outcome does the source give for `C[C@H]1CN([C@@H](C)CO)C(=O)c2cc(NC(=O)Nc3ccc4c(c3)OCO4)ccc2O[C@@H]1CN(C)CC1CCCCC1` here?
The outcome was “inactive”.

`CC(C)NC(=O)Nc1ccc2c(c1)C(=O)N([C@H](C)CO)C[C@@H](C)[C@@H](CN(C)S(=O)(=O)c1cccs1)OCCCC[C@@H](C)O2` was tested. Which outcome did it give?
The outcome was “inactive”.

Which outcome does the source give for `COC(=O)C1(Cc2ccc(O)c(CC3OC3(C)C)c2)OC(=O)C(=O)C1c1ccc(O)cc1` (stereo unspecified) here?
The outcome was “inactive”.

`CC(C)NC(=O)Nc1ccc2c(c1)CC(=O)N([C@@H](C)CO)C[C@@H](C)[C@@H](CN(C)S(=O)(=O)c1ccccc1)O2` was tested. Which outcome did it give?
Its outcome is “inactive”.

Which outcome does the source give for `COc1ccc(CN(C)C[C@H]2Oc3ccc(NC(=O)Cn4cnnn4)cc3CC(=O)N([C@@H](C)CO)C[C@@H]2C)cc1` here?
Its outcome is “inactive”.

How did the outcome turn out when `O=C(CCc1nc(-c2ccccc2Cl)no1)Nc1ccccc1[N+](=O)[O-]` was run?
The outcome was “inactive”.

For `CCN1CCN(S(=O)(=O)c2cc(OCC(N)=O)c(C)cc2Cl)CC1`, which outcome is on record?
The outcome was “inactive”.

How did the outcome turn out when `CC(C)NC(=O)N(C)C[C@@H]1Oc2ccc(NC(=O)C3CC3)cc2C(=O)N([C@@H](C)CO)C[C@H]1C` was run?
Its outcome is “inactive”.

With `C[C@@H]1CN([C@@H](C)CO)C(=O)Cc2cc(NC(=O)Nc3ccc4c(c3)OCO4)ccc2O[C@@H]1CN(C)C(=O)Nc1ccc2c(c1)OCO2` as the compound, how does the outcome read?
Its outcome is “inactive”.

How did the outcome turn out when `C[C@@H]1CCCCO[C@@H](CN(C)Cc2ccc(C(=O)O)cc2)[C@H](C)CN([C@@H](C)CO)C(=O)c2cc(NC(=O)Nc3ccc(C(F)(F)F)cc3)ccc2O1` was run?
The outcome was “inactive”.

For `C[C@@H]1CN([C@H](C)CO)C(=O)Cc2cc(NC(=O)C3CC3)ccc2O[C@H]1CN(C)Cc1ccc(Cl)c(Cl)c1`, which outcome is on record?
The outcome was “active”.

Which outcome does the source give for `C[C@@H]1CN([C@H](C)CO)C(=O)c2cc(NC(=O)NC3CCCCC3)ccc2O[C@H]1CN(C)C(=O)Nc1ccccc1` here?
Its outcome is “inactive”.

How did the outcome turn out when `C[C@@H]1CCCCO[C@H](CN(C)Cc2ccncc2)[C@H](C)CN([C@H](C)CO)C(=O)c2cc(NC(=O)Nc3ccccc3)ccc2O1` was run?
The outcome was “inactive”.

Which outcome does the source give for `C[C@H](CO)N1C[C@H](C)[C@@H](CN(C)C(=O)Nc2ccccc2F)OCc2cn(nn2)CCCC1=O` here?
The outcome was “inactive”.

Which outcome does the source give for `CC(Sc1nnc(N)s1)C(=O)Nc1cccc(Cl)c1` (stereo unspecified) here?
Its outcome is “inactive”.

With `C[C@@H]1CCCCO[C@H](CN(C)S(=O)(=O)c2cccs2)[C@H](C)CN([C@@H](C)CO)C(=O)c2cc(NS(=O)(=O)c3cccs3)ccc2O1` as the compound, how does the outcome read?
The outcome was “inactive”.

With `C[C@@H]1CN([C@@H](C)CO)C(=O)c2cccc(NS(=O)(=O)c3cn(C)cn3)c2O[C@H]1CN(C)Cc1ccc(Cl)c(Cl)c1` as the compound, how does the outcome read?
Its outcome is “inactive”.

With `CC(C)NC(=O)N(C)C[C@H]1OCCCC[C@H](C)Oc2ccc(NC(=O)Nc3ccc(C(F)(F)F)cc3)cc2C(=O)N([C@H](C)CO)C[C@@H]1C` as the compound, how does the outcome read?
The outcome was “inactive”.

With `O=C1O[C@H](c2ccccc2)[C@H](c2ccccc2)N2[C@H]1[C@@H](C(=O)N1CCN(c3ncccn3)CC1)[C@]1(C(=O)Nc3ccccc31)[C@H]2c1ccc(OCCO)cc1` as the compound, how does the outcome read?
Its outcome is “inactive”.

For `Cc1ccc(-c2cn3c4c(sc3n2)CCCC4)cc1`, which outcome is on record?
Its outcome is “inactive”.

`CC(=O)O[C@H]1C[C@@H](OC(C)=O)C(C)(C)C2C[C@@H](O)[C@]3(C)C(CC[C@@]4(C)[C@H](c5ccoc5)OC(=O)C5OC543)[C@]21C` (stereo partly specified) was tested. Which outcome did it give?
Its outcome is “inactive”.

How did the outcome turn out when `Cn1nnnc1SCC(=O)Nc1cccc(NC(=O)C23CC4CC(CC(C4)C2)C3)c1` was run?
The outcome was “inactive”.

`C[C@@H]1CN([C@@H](C)CO)C(=O)c2cc(NC(=O)Nc3ccc4c(c3)OCO4)ccc2O[C@@H](C)CCCCO[C@@H]1CN(C)Cc1ccccc1` was tested. Which outcome did it give?
The outcome was “active”.

`C[C@H](CO)N1C[C@H](C)[C@@H](CN(C)C(=O)Nc2ccc3c(c2)OCO3)Oc2ccc(NC(=O)NC3CCCCC3)cc2CC1=O` was tested. Which outcome did it give?
Its outcome is “inactive”.

For `C[C@@H]1CCCCO[C@H](CN(C)S(=O)(=O)c2ccccc2)[C@H](C)CN([C@@H](C)CO)C(=O)c2cc(N(C)C)ccc2O1`, which outcome is on record?
The outcome was “inactive”.

With `CC(C)NC(=O)Nc1ccc2c(c1)C(=O)N([C@@H](C)CO)C[C@H](C)[C@@H](CN(C)C(=O)Nc1ccc(F)cc1)OCCCC[C@H](C)O2` as the compound, how does the outcome read?
Its outcome is “inactive”.

With `C[C@H]1CN([C@@H](C)CO)C(=O)c2cccc(NS(=O)(=O)c3ccc(Cl)cc3)c2O[C@H]1CN(C)Cc1ccc2c(c1)OCO2` as the compound, how does the outcome read?
The outcome was “inactive”.

Which outcome does the source give for `C[C@@H]1CN([C@H](C)CO)C(=O)Cc2cc(NC(=O)C3CC3)ccc2O[C@H]1CN(C)Cc1ccc2c(c1)OCO2` here?
Its outcome is “inactive”.
